{"source": "paper PMC11995724", "about": "“Antibiotic target discovery by integrated phenotypic and activity-based profiling of electrophilic fragments” (Cell chemical biology, 2025)", "note": "Among all 3,200 compounds or so, about 110 (3.4%) showed an effect of 50% or more. The sample as a whole holds a higher share of strong results than the screen did."}
{"system": "T1, V. cholerae SAD30", "T1 construct": "SAD30", "set-up": "species or system S. aureus MSSA476 (TSB) or V. cholerae SAD30 (LB); 384-well bacterial growth screen at 25 uM, OD600 relative to DMSO control", "settings": "relative growth, OD600, LB; 25 µM; inhibitor", "units": {"% of control remaining": "%"}}
{"smiles": "CS(=O)(=O)N1CCc2cc(C(=O)CCl)ccc21", "note": "[10-B19, 2-chloro-1-(1-methanesulfonyl-2,3-dihydro-1H-indol-5-yl)ethan-1-one]", "% of control remaining": 18.0791}
{"smiles": "CC(Cl)C(=O)N1CCN(C(=O)Cc2cccc(Cl)c2)C(C)C1", "note": "(stereo not drawn) [7-E20, 2-chloro-1-{4-[2-(3-chlorophenyl)acetyl]-3-methylpiperazin-1-yl}propan-1-one]", "% of control remaining": 74.6737}
{"smiles": "Cn1ccnc1C(=O)CCl", "note": "[10-C15, 2-chloro-1-(1-methyl-1H-imidazol-2-yl)ethan-1-one]", "% of control remaining": 101.461}
{"smiles": "CN1C(=O)Cc2cc(C(=O)CCl)ccc21", "note": "[10-G07, 5-(2-chloroacetyl)-1-methyl-2,3-dihydro-1H-indol-2-one]", "% of control remaining": 54.3931}
{"smiles": "N#CC(=Cc1c(F)cccc1F)C(=O)Nc1ccccc1F", "note": "[9-J12, 2-cyano-3-(2,6-difluorophenyl)-N-(2-fluorophenyl)prop-2-enamide]", "% of control remaining": 94.2896}
{"smiles": "O=C1C=CC(=O)N1CCc1ccccc1F", "note": "[10-G03, 1-[2-(2-fluorophenyl)ethyl]-2,5-dihydro-1H-pyrrole-2,5-dione]", "% of control remaining": 22.2872}
{"smiles": "O=C(CCl)Nc1cc(C(F)(F)F)ccc1Cl", "note": "[4-J04, 2-chloro-N-[2-chloro-5-(trifluoromethyl)phenyl]acetamide]", "% of control remaining": 111.106}
{"smiles": "Cc1cc(C=C(C#N)C(N)=O)c(C)n1-c1cccc2ccccc12", "note": "[9-I12, 2-cyano-3-[2,5-dimethyl-1-(naphthalen-1-yl)-1H-pyrrol-3-yl]prop-2-enamide]", "% of control remaining": 52.4133}
{"smiles": "CC1Cc2cc(C(=O)CCl)ccc2N1S(C)(=O)=O", "note": "(stereo not drawn) [10-A04, 2-chloro-1-(1-methanesulfonyl-2-methyl-2,3-dihydro-1H-indol-5-yl)ethan-1-one]", "% of control remaining": 89.6162}
{"smiles": "Cn1cc(C(=O)CCl)cc1C(N)=O", "note": "[10-J06, 4-(2-chloroacetyl)-1-methyl-1H-pyrrole-2-carboxamide]", "% of control remaining": 97.5648}
{"smiles": "O=C(O)C(c1ccccc1)N1C(=O)C=CC1=O", "note": "(stereo not drawn) [10-E21, 2-(2,5-dioxo-2,5-dihydro-1H-pyrrol-1-yl)-2-phenylacetic acid]", "% of control remaining": 103.487}
{"smiles": "Cc1cc(C(=O)CCl)c(F)cc1F", "note": "[10-O03, 2-chloro-1-(2,4-difluoro-5-methylphenyl)ethan-1-one]", "% of control remaining": 34.9114}
{"smiles": "O=C(CCl)N1N=C(c2ccc(Cl)cc2)CC1c1ccco1", "note": "(stereo not drawn) [5-L04, 2-chloro-1-[3-(4-chlorophenyl)-5-(furan-2-yl)-4,5-dihydro-1H-pyrazol-1-yl]ethan-1-one]", "% of control remaining": 105.748}
{"smiles": "Cc1ccc(N2C(=O)C=CC2=O)c(C)c1", "note": "[10-N07, 1-(2,4-dimethylphenyl)-2,5-dihydro-1H-pyrrole-2,5-dione]", "% of control remaining": 22.5989}
{"smiles": "C=CC(=O)NC1(C(N)=O)Cc2ccccc2C1", "note": "[2-D15, 2-(prop-2-enamido)-2,3-dihydro-1H-indene-2-carboxamide]", "% of control remaining": 88.8063}
{"smiles": "C=CC(=O)NCCn1cc(Cl)c(C(F)(F)F)n1", "note": "[2-F03, N-{2-[4-chloro-3-(trifluoromethyl)-1H-pyrazol-1-yl]ethyl}prop-2-enamide]", "% of control remaining": 108.106}
{"smiles": "Cc1cc(=O)[nH]c(-c2cccc(NC(=O)C(C#N)=Cc3ccco3)c2)n1", "note": "[8-B10, 2-cyano-3-(furan-2-yl)-N-[3-(4-methyl-6-oxo-1,6-dihydropyrimidin-2-yl)phenyl]prop-2-enamide]", "% of control remaining": 79.4697}
{"smiles": "COc1ccc(Cl)cc1CNC(=O)CCl", "note": "[6-A16, 2-chloro-N-[(5-chloro-2-methoxyphenyl)methyl]acetamide]", "% of control remaining": 95.2507}
{"smiles": "C=CC(=O)Nc1cnn(C2CCCC2)c1", "note": "[3-O21, N-(1-cyclopentyl-1H-pyrazol-4-yl)prop-2-enamide]", "% of control remaining": 106.734}
{"smiles": "CC(Cl)C(=O)N(C)CCOc1ccc(Cl)cc1", "note": "(stereo not drawn) [6-C12, 2-chloro-N-[2-(4-chlorophenoxy)ethyl]-N-methylpropanamide]", "% of control remaining": 74.0165}
{"smiles": "O=C(CCl)N1CCCCc2ccc([N+](=O)[O-])cc21", "note": "[5-I18, 2-chloro-1-(8-nitro-2,3,4,5-tetrahydro-1H-1-benzazepin-1-yl)ethan-1-one]", "% of control remaining": 94.3154}
{"smiles": "O=C1C=CC(=O)N1c1cccc(O)c1", "note": "[10-O07, 1-(3-hydroxyphenyl)-2,5-dihydro-1H-pyrrole-2,5-dione]", "% of control remaining": 26.4952}
{"smiles": "COc1ccc(OC)c(NC(=O)CCl)c1", "note": "[6-O04, 2-chloro-N-(2,5-dimethoxyphenyl)acetamide]", "% of control remaining": 96.0091}
{"smiles": "CSc1ccc(C(=O)CCl)cc1", "note": "[10-E07, 2-chloro-1-[4-(methylsulfanyl)phenyl]ethan-1-one]", "% of control remaining": 0}
{"smiles": "Cc1cccc(Cl)c1CCCNC(=O)CCl", "note": "[7-F04, 2-chloro-N-[3-(2-chloro-6-methylphenyl)propyl]acetamide]", "% of control remaining": 91.9874}
{"smiles": "CC(Cl)C(=O)Nc1sccc1C(N)=O", "note": "(stereo not drawn) [5-C21, 2-(2-chloropropanamido)thiophene-3-carboxamide]", "% of control remaining": 107.429}
{"smiles": "Cn1ncc(C(=O)CCl)n1", "note": "[10-J10, 2-chloro-1-(2-methyl-2H-1,2,3-triazol-4-yl)ethan-1-one]", "% of control remaining": 112.838}
{"smiles": "O=C(c1ccccc1)c1cc(Cl)ccc1N1C(=O)C=CC1=O", "note": "[10-M16, 1-(2-benzoyl-4-chlorophenyl)-2,5-dihydro-1H-pyrrole-2,5-dione]", "% of control remaining": 57.9778}
{"smiles": "O=C(CCl)Cc1ccc(Cl)cc1Cl", "note": "[10-A15, 1-chloro-3-(2,4-dichlorophenyl)propan-2-one]", "% of control remaining": 22.1313}
{"smiles": "COc1ccc(NC(=O)c2ccccc2NC(=O)CCl)cc1", "note": "[4-L05, 2-(2-chloroacetamido)-N-(4-methoxyphenyl)benzamide]", "% of control remaining": 109.209}
{"smiles": "O=C(CCl)Nc1nc2c(s1)CCc1ccccc1-2", "note": "[6-D03, 2-chloro-N-{4H,5H-naphtho[1,2-d][1,3]thiazol-2-yl}acetamide]", "% of control remaining": 105.868}
{"smiles": "COc1ccc(C=C(C#N)C(=O)Nc2ccccc2)cc1", "note": "[8-A05, 2-cyano-3-(4-methoxyphenyl)-N-phenylprop-2-enamide]", "% of control remaining": 91.9782}
{"smiles": "C=CC(=O)Nc1cc(NC(=O)c2ccc([N+](=O)[O-])o2)ccc1F", "note": "[3-J04, N-[4-fluoro-3-(prop-2-enamido)phenyl]-5-nitrofuran-2-carboxamide]", "% of control remaining": -0.1875}
{"smiles": "O=C1C=CC(=O)N1c1ccc(F)cc1F", "note": "[10-F15, 1-(2,4-difluorophenyl)-2,5-dihydro-1H-pyrrole-2,5-dione]", "% of control remaining": 26.4952}
{"smiles": "N#CC(=Cc1cccc(Oc2ccccc2)c1)C(=O)N1CCCC1", "note": "[9-F06, 3-(3-phenoxyphenyl)-2-(pyrrolidine-1-carbonyl)prop-2-enenitrile]", "% of control remaining": 85.724}
{"smiles": "O=C(CCl)NCCc1cccc(Cl)c1", "note": "[5-O05, 2-chloro-N-[2-(3-chlorophenyl)ethyl]acetamide]", "% of control remaining": 115.33}
{"smiles": "C=CC(=O)N1CCCC(c2nc(N(C)C)no2)C1", "note": "(stereo not drawn) [3-A13, 1-{3-[3-(dimethylamino)-1,2,4-oxadiazol-5-yl]piperidin-1-yl}prop-2-en-1-one]", "% of control remaining": 112.204}
{"smiles": "Cc1c(Cl)cccc1NC(=O)C(C)Cl", "note": "(stereo not drawn) [6-I10, 2-chloro-N-(3-chloro-2-methylphenyl)propanamide]", "% of control remaining": 83.2686}
{"smiles": "CC(Cl)C(=O)NCc1csc2ccccc12", "note": "(stereo not drawn) [7-C11, N-[(1-benzothiophen-3-yl)methyl]-2-chloropropanamide]", "% of control remaining": 69.5192}
{"smiles": "O=C(CCl)c1c[nH]c2ccc(F)cc12", "note": "[10-O11, 2-chloro-1-(5-fluoro-1H-indol-3-yl)ethan-1-one]", "% of control remaining": 23.3781}
{"smiles": "O=C1C=CC(=O)N1c1cnccn1", "note": "[10-P07, 1-(pyrazin-2-yl)-2,5-dihydro-1H-pyrrole-2,5-dione]", "% of control remaining": 97.4089}
{"smiles": "C=CC(=O)N1CCC(NC(C)=O)(c2noc(C)n2)C1", "note": "(stereo not drawn) [2-G16, N-[3-(5-methyl-1,2,4-oxadiazol-3-yl)-1-(prop-2-enoyl)pyrrolidin-3-yl]acetamide]", "% of control remaining": 100.077}
{"smiles": "O=C(CCl)c1ccc2[nH]c(=O)[nH]c2c1", "note": "[10-I14, 5-(2-chloroacetyl)-2,3-dihydro-1H-1,3-benzodiazol-2-one]", "% of control remaining": 105.513}
{"smiles": "Cc1cc(C(=O)CCl)c(C)n1CCc1ccc(F)cc1", "note": "[10-G14, 2-chloro-1-{1-[2-(4-fluorophenyl)ethyl]-2,5-dimethyl-1H-pyrrol-3-yl}ethan-1-one]", "% of control remaining": 97.7206}
{"smiles": "C=CC(=O)Nc1ccnn1Cc1cccc(Cl)c1", "note": "[1-N14, N-{1-[(3-chlorophenyl)methyl]-1H-pyrazol-5-yl}prop-2-enamide]", "% of control remaining": 86.3592}
{"smiles": "C=CC(=O)NCCC(=O)N1CCCN(c2cccnn2)CC1", "note": "[2-P16, N-{3-oxo-3-[4-(pyridazin-3-yl)-1,4-diazepan-1-yl]propyl}prop-2-enamide]", "% of control remaining": 95.7541}
{"smiles": "O=C(CCl)Cc1ccc(F)c(F)c1", "note": "[10-O17, 1-chloro-3-(3,4-difluorophenyl)propan-2-one]", "% of control remaining": 19.3259}
{"smiles": "CCCCNC(=O)C(C#N)=Cc1ccc2c(c1)OCCO2", "note": "[9-G11, N-butyl-2-cyano-3-(2,3-dihydro-1,4-benzodioxin-6-yl)prop-2-enamide]", "% of control remaining": 85.724}
{"smiles": "O=C(NC1CC1)C1(C(=O)N2CCSSCC2)CCC1", "note": "[10-B21, N-cyclopropyl-1-(1,2,5-dithiazepane-5-carbonyl)cyclobutane-1-carboxamide]", "% of control remaining": 104.89}
{"smiles": "O=C(CCl)N1C[C@@H]2C[C@H]1CN2c1ccccc1", "note": "[5-E22, 2-chloro-1-[(1S,4S)-5-phenyl-2,5-diazabicyclo[2.2.1]heptan-2-yl]ethan-1-one]", "% of control remaining": 106.756}
{"smiles": "C=CC(=O)NCCn1nc(C)cc1C", "note": "[3-M13, N-[2-(3,5-dimethyl-1H-pyrazol-1-yl)ethyl]prop-2-enamide]", "% of control remaining": 97.7357}
